Screens: PubChem BioAssay, National Center for Advancing Translational Sciences (NCATS)
FLuc modulator: qHTS profiling assay for firefly luciferase inhibitor/activator using purifed enzyme and Km concentrations of substrates (counterscreen for miR-21 project); Luciferin 4-monooxygenase (Photinus pyralis), P08659; purified FLuc, Km substrates, luminescence inhibition; Potency, µM (doses to about 57.5 µM), hits mostly inhibitors; 360,000 compounds, 6.9% hits; also: nearly all actives have a fitted effect of over 55% in size
Target sequence (P08659 whole entry, looked up): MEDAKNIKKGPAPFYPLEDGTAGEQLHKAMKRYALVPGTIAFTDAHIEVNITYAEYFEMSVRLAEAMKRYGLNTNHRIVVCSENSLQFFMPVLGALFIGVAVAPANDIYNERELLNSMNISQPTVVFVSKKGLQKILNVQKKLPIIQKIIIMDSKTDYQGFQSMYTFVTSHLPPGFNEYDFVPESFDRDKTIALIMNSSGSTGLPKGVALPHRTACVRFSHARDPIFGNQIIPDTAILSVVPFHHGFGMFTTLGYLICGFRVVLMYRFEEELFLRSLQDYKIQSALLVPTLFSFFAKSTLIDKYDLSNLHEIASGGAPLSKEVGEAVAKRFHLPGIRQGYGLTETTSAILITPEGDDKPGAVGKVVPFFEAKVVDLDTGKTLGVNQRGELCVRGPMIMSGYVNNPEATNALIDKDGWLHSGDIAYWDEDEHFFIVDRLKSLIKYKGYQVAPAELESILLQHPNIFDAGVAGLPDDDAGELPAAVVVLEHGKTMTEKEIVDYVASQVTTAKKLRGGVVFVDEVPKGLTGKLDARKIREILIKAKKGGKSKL
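Purified P. pyralis luciferase (10nM final) with 10uM D-luciferin and 10uM ATP (Km levels) in 50mM Tris acetate pH 7.5, 10mM Mg acetate, 0.01% Tween-20, 0.05% BSA; qHTS 6-point titration, ~60 µM downward; luminescence read.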
Rab9 prom act: qHTS Assay for Rab9 Promoter Activators. Potency, µM (titrated, usually from 9.22 µM), usual class: activators. AID 485297, 2010. Huh7 Rab9 promoter-luciferase reporter, luminescence, 24 h. 320,000 compounds, 2.8% hits; also: nearly all actives have a fitted effect of over 60% in size
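Steps: seed 1500 Huh7 Rab9-luc cells per well, rest 2 h at 37 °C; add compound in DMSO; incubate 24 h; add luciferase reagent, 10 min ambient; read luminescence.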
NPC1 prom act: qHTS Assay for NPC1 Promoter Activators; Huh7 NPC1 promoter luciferase reporter, 24 h; Potency, µM (series often up to 9.22 µM), usual class: activators; 320,000 compounds, 2.4% hits; AID 485313, 2010; also: nearly all actives have a fitted effect of over 60% in size
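Stable NPC1-promoter luciferase Huh7 line; cpd (DMSO) 24 h, 37 °C, 5% CO2; Amplite luciferase reagent 10 min RT; luminescence readout. qHTS format.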
SMN2 splice enh: qHTS Assay for Enhancers of SMN2 Splice Variant Expression; Potency, µM (series often up to 46.1 µM), usual class: activators; 210,000 compounds, 2.8% hits; HEK293 SMN2-luciferase splicing reporter, luminescence, 30-36 h; also: nearly all actives have a fitted effect of over 55% in size
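HEK293 cells carry an SMN2 […]–luciferase reporter in which exon 7 inclusion puts luciferase in frame. Cells were plated 10-12 h before compound addition, then incubated 30-36 h at 37C. ONE-Glo luminescence was read; sodium butyrate at 4.5 mM final served as control.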
ELG1 DNA repair: qHTS screen for small molecules that inhibit ELG1-dependent DNA repair in human embryonic kidney (HEK293T) cells expressing luciferase-tagged ELG1; AID 504467, 2011; 330,000 compounds, 2.3% hits; HEK293T ELG1-luciferase reporter, luminescence, 16 h; DNA damage induced by 5-fluorouridine; Potency, µM (highest dose often 46.1 µM), most hits filed as inhibitors; also: nearly all actives have a fitted effect of over 55% in size
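DMSO vehicle served as the neutral condition. Each well held 2,000 cells given 5-fluorouridine plus compound; after 16 hr at 37 °C/5% CO2, ONE-Glo was added and luciferase measured 30 min later.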
ELG1 genotox: qHTS screen for small molecules that induce genotoxicity in human embryonic kidney (HEK293T) cells expressing luciferase-tagged ELG1 | AID 504466, 2011 | 330,000 compounds, 1.3% hits | HEK293T ELG1-luciferase reporter, luminescence, 16 h | Potency, µM (doses to about 46 µM), usual class: activators; also: nearly all actives have a fitted effect of over 60% in size
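After overnight (16 hr) compound treatment at 37 °C, ELG1-luciferase HEK293T cells were lysed with ONE-Glo; luminescence quantified 30 min later at room temperature.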
Of the large screens only hits and unclear results are named; the others gave an inactive call. The list is not random: actives were taken first. Their share in the collection is about 9.4%. Calls follow the shape of the dose curve; as a rule, active = well fitted curve in the direction sought with a large enough effect; inconclusive = small, poorly fitted or top-dose-only effect, or another doubt; inactive = no such curve, though single readings can be large; an effect the other way counts as inactive or inconclusive.

O=C(c1cc(-c2cccc(Cl)c2)on1)N1CCOCC1	FLuc modulator 13µM, Rab9 prom act 3.2µM, NPC1 prom act 2.8µM, ELG1 DNA repair inconclusive, ELG1 genotox 23µM (no result: SMN2 splice enh)
Cc1nc2cc(C(F)(F)F)ccc2n1C1CCN(Cc2nnnn2Cc2ccc3c(c2)OCO3)CC1	ELG1 DNA repair 6.51µM
CCCCC(=O)Cl	none (no result: FLuc modulator, Rab9 prom act, NPC1 prom act, ELG1 DNA repair, ELG1 genotox)
CCC(C)/C=C(C)/C=C/C1=CC2=C(Cl)C(=O)C(C)(OC(C)=O)C(=O)C2=CO1 (configuration not stated)	FLuc modulator 21µM (no result: SMN2 splice enh)
O=C(CN1CCCC1=O)Nc1ccccc1	none
Clc1ccc(C(c2ccc(Cl)cc2)C(Cl)Cl)cc1	none (no result: FLuc modulator, Rab9 prom act, NPC1 prom act, ELG1 DNA repair, ELG1 genotox)
Cc1cc(=O)oc2cc(OCC(=O)N3CCN(Cc4ccc5c(c4)OCO5)CC3)ccc12	ELG1 DNA repair 6.51µM (no result: SMN2 splice enh)
COc1cc(N2CCOCC2)ccc1/C=C1\C(=O)NC(=O)N(Cc2ccc3c(c2)OCO3)C1=O	FLuc modulator 17µM
Cc1ccc(C(=O)Nc2c(C(=O)Nc3ccc(C)c(C)c3)sc3nc(C)cc(C)c23)cc1	FLuc modulator 11µM, SMN2 splice enh 13µM (no result: Rab9 prom act, NPC1 prom act, ELG1 DNA repair, ELG1 genotox)
O=C(Cl)C(Cl)(Cl)Cl	none (no result: FLuc modulator, Rab9 prom act, NPC1 prom act, ELG1 DNA repair, ELG1 genotox)
O=C(c1cc2ccccn2n1)N1CCC2(CC1)OCCO2	none
O=C(c1cc(-c2ccc(Cl)cc2)n(-c2ccc(Cl)cc2Cl)n1)N1CCOCC1	ELG1 DNA repair inconclusive
COP(=O)(OC)Oc1ccc(C(O)C(Cl)(Cl)Cl)cc1 (configuration not stated)	none (no result: SMN2 splice enh)
Cc1ccc(S(=O)(=O)N(CC(=O)NCCSc2ccc(Cl)cc2)c2ccccc2C)cc1	none (no result: Rab9 prom act, NPC1 prom act, ELG1 DNA repair, ELG1 genotox)
O=C(COc1ccccc1)N1CCN(CCN2C(=O)c3cccc4cccc(c34)C2=O)CC1	none (no result: SMN2 splice enh)
C[C@H](CC(C#N)(c1ccccc1)c1ccccc1)N1CCCCC1	none (no result: FLuc modulator, Rab9 prom act, NPC1 prom act, ELG1 DNA repair, ELG1 genotox)
COc1ccc(NC(c2ccccc2F)P(=O)(Oc2ccccc2)Oc2ccccc2)cc1 (configuration not stated)	ELG1 DNA repair 18.4µM
CN1CCN(c2ncnc3ccc(Br)cc23)CC1	ELG1 DNA repair 9.2µM
ClC(Cl)Br	none (no result: FLuc modulator, Rab9 prom act, NPC1 prom act, ELG1 DNA repair, ELG1 genotox)
O=C(Oc1ccc2ccccc2c1)c1ccco1	FLuc modulator 12µM
COc1ccc(NC(c2ccccc2)P(=O)(Oc2ccccc2)Oc2ccccc2)cc1 (configuration not stated)	ELG1 DNA repair inconclusive
COCCCn1c(-c2ccc(OC)cc2)cc(C(=O)NC2CCCCCCC2)c1C	ELG1 DNA repair 23.1µM
CC[C@H](CO)Nc1nc(NCc2ccccc2)c2ncn(C(C)C)c2n1	SMN2 splice enh 18µM (no result: FLuc modulator, Rab9 prom act, NPC1 prom act, ELG1 DNA repair, ELG1 genotox)
CC(C)OP(=O)(Oc1ccc(C(O)C(Cl)(Cl)Cl)cc1)OC(C)C (configuration not stated)	ELG1 DNA repair 18.3µM (no result: SMN2 splice enh)
Nc1c(C(=O)NCC2CCCO2)c2nc3ccccc3nc2n1Cc1ccco1 (configuration not stated)	ELG1 DNA repair 23µM (no result: SMN2 splice enh)
Cc1nc2cc(C(F)(F)F)ccc2n1C1CCN(Cc2nnnn2Cc2cccs2)CC1	none
O=C(NCP(=O)(O)O)c1cccnc1	none (no result: FLuc modulator, Rab9 prom act, NPC1 prom act, ELG1 DNA repair, ELG1 genotox)
CCOC(=O)C1OC1(C)c1ccccc1 (configuration not stated)	none (no result: FLuc modulator, Rab9 prom act, NPC1 prom act, ELG1 DNA repair, ELG1 genotox)
N[C@H](Cc1ccc2oc3cc(=O)c4ccccc4c-3nc2c1)C(=O)O	none (no result: FLuc modulator, Rab9 prom act, NPC1 prom act, ELG1 DNA repair, ELG1 genotox)
COc1ccccc1N=Cc1c(O)n(C)c(=O)n(C)c1=O	FLuc modulator 7.6µM, ELG1 DNA repair inconclusive
COc1ccccc1OP(=O)(Nc1ccc(Br)cc1)Oc1ccccc1OC	ELG1 DNA repair inconclusive (no result: SMN2 splice enh)
CC(C)CNC(=O)c1c(N)n(Cc2ccco2)c2nc3ccccc3nc12	ELG1 DNA repair 26µM
Cc1cc(/C=C2\C(=O)NC(=O)N(Cc3ccco3)C2=O)c(C)n1-c1ccc(C(=O)O)cc1	none (no result: SMN2 splice enh)
CCOP(=S)(OCC)Oc1ccc([N+](=O)[O-])cc1	none (no result: FLuc modulator, Rab9 prom act, NPC1 prom act, ELG1 DNA repair, ELG1 genotox)
O=P(Nc1ccccc1)(Nc1ccccc1)Oc1cccc(Cl)c1	ELG1 DNA repair 16µM
C[C@@]12CC[C@H](O[C@@H]3O[C@H](CO)[C@@H](O)[C@H](O)[C@@H]3O)C[C@@H]1CC[C@H]1[C@H]2CC[C@@]2(C)[C@@H](C3=CCOC3=O)CC[C@]12O	none (no result: FLuc modulator, Rab9 prom act, NPC1 prom act, ELG1 DNA repair, ELG1 genotox)
O=C(CCl)c1ccccc1	none (no result: FLuc modulator, Rab9 prom act, NPC1 prom act, ELG1 DNA repair, ELG1 genotox)
CN(C)c1ccccc1	none (no result: FLuc modulator, Rab9 prom act, NPC1 prom act, ELG1 DNA repair, ELG1 genotox)
CC(=O)OC1=CC2=CC[C@H]3[C@H]4CCC(=O)[C@@]4(C)CC(=O)[C@]3(S)[C@]2(C)CC1	none (no result: FLuc modulator, Rab9 prom act, NPC1 prom act, ELG1 DNA repair, ELG1 genotox)
CCOc1ccc(NCc2cccn2-c2nnc(N3CCC(C(=O)NCC(C)c4ccccc4)CC3)s2)cc1 (configuration not stated)	none (no result: Rab9 prom act, NPC1 prom act, ELG1 DNA repair, ELG1 genotox)
C(CCOCC1CO1)COCC1CO1 (configuration not stated)	none (no result: FLuc modulator, Rab9 prom act, NPC1 prom act, ELG1 DNA repair, ELG1 genotox)
